Screening results: PubChem, National Center for Advancing Translational Sciences (NCATS)
D1 agonist: human D1 receptor agonism | HEK293 T-REx D1 cells, calcium flux, agonist mode | AID 504660 | P21728 | hit rate 1% among 360,000 | activation, % at 2 µM; in the data active means activation above about 30%
Target sequence (P21728 whole entry, looked up): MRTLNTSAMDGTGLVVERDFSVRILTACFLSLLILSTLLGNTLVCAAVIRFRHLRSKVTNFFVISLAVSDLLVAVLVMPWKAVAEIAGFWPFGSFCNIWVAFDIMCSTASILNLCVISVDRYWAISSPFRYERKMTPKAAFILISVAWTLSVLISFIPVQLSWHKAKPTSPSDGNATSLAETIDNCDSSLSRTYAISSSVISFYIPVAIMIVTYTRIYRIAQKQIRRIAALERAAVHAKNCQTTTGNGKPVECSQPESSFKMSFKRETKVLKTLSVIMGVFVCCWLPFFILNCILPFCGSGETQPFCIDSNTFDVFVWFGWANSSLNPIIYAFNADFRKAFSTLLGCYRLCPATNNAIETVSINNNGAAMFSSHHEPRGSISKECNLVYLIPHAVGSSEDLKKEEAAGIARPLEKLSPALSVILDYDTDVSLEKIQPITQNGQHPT
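Agonism was scored from calcium flux recorded over 180 s (1 read/s) after pintool compound addition, following a 10-cycle baseline. Cells were inducible force-coupled HEK293 TREx D1, plated overnight at 30 C and loaded with no-wash calcium dye.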
D3 ag: agonists of human D3 dopamine receptor | AID 652048 | hit rate 0.58% among 410,000 | max activation, % | D3R DiscoveRx beta-arrestin cells, luminescence, 90 min | P35462; in the data active means max activation above about 30%
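Agonist mode: compounds and dopamine controls were applied to plated cells for 90 min at 37 degrees C after an overnight attachment at 1500 cells/well. Luminescent read-out followed 30 - 60 minutes at room temperature with DiscoveRx detection reagent.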
DRD3 antagonist: antagonists of human D3 dopamine receptor; P35462; D3R cells, DiscoveRx beta-arrestin luminescence, antagonist mode; stronger effect = lower value; max response, negative = inhibition, %; hit rate 2.5% among 360,000; AID 652054; in the data active means max response below about -50%; inconclusive means no clear call, values can overlap the other calls
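Cells plated overnight at 1500 cells/well, then exposed to library compounds with dopamine controls for 90 minutes at 37 degrees C. DiscoveRx reagent added for 30–60 minutes at room temperature; luminescence read, quantitative HTS format.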
BCR signal inh: chronic active BCR signaling inhibition. ABC-DLBCL IkBa-CBG/CBR reporter, luminescence ratio, 4 h. Potency, µM (doses to about 46.1 µM), hits mostly inhibitors. hit rate 0.05% among 340,000. AID 493014; active means well fitted inhibition curve with a large enough effect in the signal ratio, with a control signal flat, not every such curve was filed as active; inconclusive means small, poorly fitted or top-dose-only effect, or effect the other way, or a change in a side signal; the % refers to the signal ratio
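Doxycycline induced both beetle luciferases in TMD8 lymphoma cells; IKK-driven degradation limits the IkappaBalpha-fused green signal, while red luminescence normalises for cell number and nonspecific effects. Compounds tested up to 46 uM, 4 hrs.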
D1 antag: human D1 dopamine receptor antagonism. AID 504652. HEK293 TREx D1 cells, calcium flux, dopamine EC80; stronger effect = lower value. P21728. activity change, negative = inhibition, % at 10 µM. hit rate 3.2% among 360,000; in the data active means activity change below about -30%
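Cells carrying a force-coupled, tetracycline-inducible human D1 receptor report calcium flux. Each well gets a 10 s baseline, compound with 180 s monitoring, then an EC80 dopamine stimulus with a second 180 s kinetic read.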
D1 potentiator: enhances dopamine response at the human D1 receptor | HEK293 TREx D1 cells, calcium flux, dopamine EC20 potentiation | P21728 | potentiation, % at 10 µM | AID 504651 | hit rate 0.036% among 360,000; in the data active means potentiation above about 30%
A number is an active result; 0 = inactive; ? = inconclusive; - = no result given. Rows were chosen to be rich in hits. Some 6% of all compounds tested hit in one or more screens of this group.

SMILES | D1 agonist | D3 ag | DRD3 antagonist | BCR signal inh | D1 antag | D1 potentiator
COc1cc(C(=O)NC(=S)Nc2ccc3c(c2)OCO3)cc(OC)c1OC | 0 | 0 | 0 | 0 | -35 | 0
Cc1c2c(n3c(nc4ccccc43)c1C#N)N(CCN1CCOCC1)CC2 | 0 | 0 | 0 | 0 | -38 | 0
Cc1ccc(S(=O)(=O)N(C)C[C@@H]2OCc3cnnn3CCCC(=O)N([C@H](C)CO)C[C@H]2C)cc1 | - | 0 | 0 | - | - | -
Cc1ccccc1NC(=O)CCn1cnc2onc(-c3ccc(F)cc3)c2c1=O | 0 | 0 | - | - | -45 | 0
CCc1nc2nc(C)cc(Nc3cc(Cl)ccc3C)n2n1 | 0 | 0 | - | - | 0 | 0
O=C(COCc1cc(-c2ccc(F)cc2)on1)Nc1cc(Cl)cc(Cl)c1 | 0 | 0 | - | - | 0 | 0
CCN(C(=O)CCS(=O)(=O)c1cc2c(cc1C)NC(=O)CO2)c1cccc(C)c1 | 0 | 0 | - | - | 0 | 0
CCc1ccc(NC(=O)CC2C(=O)N(c3ccc(OC)cc3)C(=O)N2Cc2ccc(OC)cc2)cc1 (stereo not given) | 0 | 0 | - | - | 0 | 0
OCC(CBr)(CBr)CBr | 0 | 0 | -54 | 0 | - | 0
CCOc1ccc(CCNC(=O)c2ccc(CSCc3ccccc3C)o2)cc1OCC | 36 | 0 | - | ? | 0 | 0
CCOc1ccc(NC(=O)c2cc(S(=O)(=O)N3CCC(C)CC3)cn2C)cc1 | 0 | 0 | - | - | 0 | 0
O=C(C1CCCCC1)N(Cc1cccnc1)c1nc2c(F)cc(F)cc2s1 | 0 | 0 | - | 0 | - | 0
Cc1ccccc1S(=O)(=O)NC(=O)C1(C)CCN1C(=O)c1cccc2ccccc12 (stereo not given) | - | 0 | 0 | - | - | -
Cc1nc2c(-c3ccc(F)cc3)c(C)nn2c(C)c1CCC(=O)NCc1ccc(Cl)cc1 | 0 | 0 | - | - | 0 | 0
Cc1ccc(SCCNC(=O)c2ccccc2F)cc1 | 0 | 0 | 0 | 0 | 0 | 0
c1ccc(CN2CCN(CCOCCOc3ccc4c(c3)CCC4)CC2)cc1 | 0 | 0 | ? | 0 | 0 | 0
CCc1nc2ccc(C(=O)N3CCN(C(C)=O)CC3)cn2c1N(C=O)Cc1ccc(OC)cc1 | - | 0 | 0 | - | - | -
COc1ccccc1C(=O)NNC1=C(C(=O)C(F)(F)F)CCC1 | 0 | 0 | -57 | ? | 0 | 0
Cc1ccc(-c2nc3c(c(SCC(=O)Nc4ccccc4Cl)n2)Cc2c(CO)cnc(C)c2O3)cc1 | 0 | 0 | - | - | 0 | 0
N#C/C(=C/c1ccc(Sc2nc3ccccc3[nH]2)o1)c1ccccc1F | 39 | 0 | 0 | ? | 0 | 0
Cc1cccc(C)c1NC(=O)c1c[nH]c2ccccc12 | 0 | 0 | 0 | ? | -48.4 | 0
CN(CC(=O)N1CCCc2c1c(=O)oc1ccc(O)cc21)Cc1ccccc1 | 0 | 0 | -68.4 | 0 | 0 | 0
COCCNC(=O)c1c(CS(=O)(=O)c2ccccc2)noc1C(=O)NCc1ccccc1 | 0 | 36 | 0 | 0 | 0 | 0
CCc1nc2ccc(C(=O)N(C)Cc3ccco3)cn2c1N(C)Cc1ccc(OC)cc1 | - | 0 | 0 | - | - | -
C=CC[C@@H](CC(=O)N[C@@H](CO)Cc1ccccc1)C(=O)NC[C@H](OC(=O)[C@@H](CC=C)Cc1ccc(F)cc1)c1ccccc1 | - | 53 | 0 | 0 | - | -
SMILES | D1 agonist | D3 ag | DRD3 antagonist | BCR signal inh | D1 antag | D1 potentiator
O=C(CSc1nnc(-c2ccccc2Cl)o1)N1CCCc2ccccc21 | 0 | 0 | - | - | 0 | 0
O=C(CN(Cc1ccccc1)C(=O)CCC(=O)Nc1nccs1)NCc1ccc(F)cc1 | 0 | 0 | 0 | 0 | 0 | 0
O=C1c2cccnc2C(Nc2ccccc2Br)N1Cc1ccco1 (stereo not given) | 0 | 0 | 0 | 0 | -53.4 | 0
Cc1c(-c2nc(-c3ccc4c(c3)OCO4)no2)nnn1-c1cccc(C(F)(F)F)c1 | 0 | 0 | - | - | 0 | 0
Cc1ccc(C)c2nc3sc(C(=O)N4CCOCC4)c(N)c3cc12 | 0 | 0 | 0 | 0 | 0 | 0
COc1ccc(NC(=O)C(=O)NCc2ccco2)c(OC)c1 | 0 | 0 | - | - | 0 | 0
Cc1cccc(NC(=O)C2CCC(CNS(=O)(=O)c3ccc4c(c3)CCCC(=O)N4)CC2)c1C (stereo not given) | 0 | 0 | - | - | 0 | 0
CC(=O)Nc1ccc(C(=O)Nc2ccc3c(c2)OCO3)cc1 | 0 | 0 | 0 | 0 | -30.6 | 0
CCOC(=O)c1ccc(-n2c(CCC(=O)O)ccc2-c2ccccc2)cc1O | 0 | 0 | - | - | 0 | 0
COc1ccc(CCNC(=O)CCS(=O)(=O)c2cc3c(cc2Cl)NC(=O)CO3)cc1OC | 0 | 0 | - | - | 0 | 0
OC(c1cc(-c2cccc(Cl)c2)nc2ccccc12)C1CCCCN1 (stereo not given) | - | 0 | 0 | - | - | -
Clc1ccccc1OCCN1CCC(Cc2ccccc2)CC1 | 0 | 0 | -89.9 | 0 | -42.2 | 0
O=C(Nc1nnc(SCc2ccccn2)s1)C1CC(=O)N(c2ccccc2)C1 (stereo not given) | 0 | 0 | 0 | 0 | -77.8 | 0
CCc1ccc(C(=O)CCC(=O)Nc2ccc(OC)c(S(=O)(=O)N3CCCCC3)c2)cc1 | 0 | 0 | 0 | 0 | -41 | -
CCCCOc1ccc(C(=O)C(CN2CCOCC2)c2ccccc2)cc1 (stereo not given) | 0 | 0 | -54 | ? | 0 | 0
CCOc1ccccc1CNC(=O)CN1C(=O)c2cccnc2Oc2ccc(Cl)cc21 | 0 | 0 | - | - | 0 | 0
C=CCC[C@H](Cc1ccc(F)cc1)C(=O)OC[C@H](Cc1c[nH]c2ccccc12)NC(=O)[C@H](CC=C)CC(=O)N(CCO)Cc1ccccc1 | - | 0 | 0 | ? | - | -
CC1CCCCC1NC(=O)CSc1nnc(-c2ccco2)n1N (stereo not given) | - | 0 | 0 | - | - | -
COc1ccc(-c2csc3ncnc(N4CCN(c5ccccc5O)CC4)c23)cc1 | 43.9 | 0 | 0 | 0 | 0 | 0
C=CCn1c(=N)n(CC(O)COc2ccccc2OC)c2ccccc21 (stereo not given) | 0 | 0 | 0 | 0 | 0 | 0
Cc1ccc(NC(=O)C(=O)NCCN2CCN(C(=S)Nc3ccccc3)CC2)cc1 | 0 | 0 | 0 | 0 | -34 | 0
CC(C)(C)NC(=O)c1cccc2c1OC(C)(C)C2 | 0 | 49.2 | 0 | ? | 0 | 0
CCOc1ccc(NC(=O)Cn2cc(C(=O)c3ccc(C)c(C)c3)c(=O)c3cc(F)ccc32)cc1 | 0 | 0 | - | - | 0 | 0
COc1ccc(Cl)cc1NC(=S)NCCC(c1ccccc1)c1ccccc1 | 0 | 0 | -65 | ? | 0 | 0
CCSc1nc2c(c(=O)n(C)c(=O)n2C)n1Cc1ccc(Cl)cc1 | - | 0 | 0 | - | - | -
Cc1ccccc1N=C(NOCc1ccc(Cl)cc1Cl)c1nonc1N | 0 | 0 | -85 | ? | -48 | 0
Cc1cc(C)cc(-n2c(SCC(=O)NCc3ccco3)nc3c([nH]c4ccccc43)c2=O)c1 | 0 | 0 | - | - | 0 | 0
CCc1nnc2c3ccccc3nc(Nc3ccc(F)c(Cl)c3)n12 | 0 | 0 | - | - | 0 | 0
Fc1cc(F)c(C2SCCN2C(=S)Nc2cccc(C(F)(F)F)c2)c(F)c1 (stereo not given) | 77.4 | 0 | 0 | ? | 0 | 0
